APE1 inh-1: APE1 (human) endonuclease inhibition | Potency, µM (top dose mostly 65.8 µM), without a hit: at the top dose activity change, negative = inhibition, most hits filed as inhibitors | recombinant APE1, TAMRA/BHQ-2 abasic DNA cleavage fluorescence | 0.35% of 350,000 active | AID 2517;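 note: plate controls were vehicle for no effect and reference inhibitor for full effect; nearly all actives have a fitted effect of over 55% in size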
Target sequence (P27695 whole entry, looked up): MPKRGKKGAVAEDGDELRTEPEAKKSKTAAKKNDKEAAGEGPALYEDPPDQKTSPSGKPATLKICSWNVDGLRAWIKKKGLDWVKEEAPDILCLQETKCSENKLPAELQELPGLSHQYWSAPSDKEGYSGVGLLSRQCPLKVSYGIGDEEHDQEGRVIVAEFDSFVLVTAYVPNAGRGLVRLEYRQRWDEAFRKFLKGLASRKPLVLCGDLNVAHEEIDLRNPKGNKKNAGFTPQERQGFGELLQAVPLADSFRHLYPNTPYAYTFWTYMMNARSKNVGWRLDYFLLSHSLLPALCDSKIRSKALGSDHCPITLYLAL
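Step 1: APE1 (0.75 nM) with compound, 15 min RT. Step 2: add 50 nM fluorophore/quencher THF duplex. Step 3: three fluorescence reads 60 s apart (525/598 nm); read 3 minus read 1 = reaction progress.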
TDP1 inh: TDP1 (human) enzyme inhibition. 0.28% of 350,000 active. Potency, µM (top dose mostly 130 µM), inactives show at the highest dose activity change, negative = inhibition, hits mostly inhibitors. recombinant TDP1, AlphaScreen DNA substrate cleavage; note: nearly all actives have a fitted effect of over 40% in size
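Compounds were preincubated with Tdp1 (1 nM final) for 15 min at room temperature before substrate (15 nM final) started a 5 min reaction; beads (10 ug/ml final) were then added for 10 min before AlphaScreen detection.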
BLM inh-1: blocks DNA unwinding by human BLM helicase. 0.2% of 350,000 active. recombinant BLM DNA unwinding, fluorescence dequenching. Potency, µM (series often up to 56.1 µM), for inactives: at the highest dose activity change, negative = inhibition, usual class: inhibitors. P54132. AID 2528;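 note: plate controls were vehicle for no effect and no enzyme for full effect; nearly all actives have a fitted effect of over 35% in size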
FEN1 inhibitor: inhibitors of human flap endonuclease 1. 0.35% of 390,000 active. P39748. Potency, µM (doses to about 114 µM), for inactives: top-dose activity change, negative = inhibition, usual class: inhibitors. Recombinant FEN1 flap cleavage, fluorescence, 15 min; note: nearly all actives have a fitted effect of over 65% in size
Target sequence (P39748 whole entry, looked up): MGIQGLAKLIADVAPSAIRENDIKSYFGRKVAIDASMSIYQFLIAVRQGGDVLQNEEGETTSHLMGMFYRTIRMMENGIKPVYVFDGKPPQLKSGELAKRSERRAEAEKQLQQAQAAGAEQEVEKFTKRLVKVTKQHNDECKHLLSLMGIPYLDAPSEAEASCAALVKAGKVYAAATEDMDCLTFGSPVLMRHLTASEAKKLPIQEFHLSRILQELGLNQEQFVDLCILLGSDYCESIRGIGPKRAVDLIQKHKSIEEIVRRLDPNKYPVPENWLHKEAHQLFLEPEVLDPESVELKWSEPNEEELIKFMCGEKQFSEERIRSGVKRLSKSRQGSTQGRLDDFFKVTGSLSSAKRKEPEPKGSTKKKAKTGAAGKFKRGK
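Compounds are tested as a concentration series against 10 nM FEN1; after a 15 min room-temperature preincubation, 50 nM substrate starts cleavage, with plate reads at 0 and 15 min. Normalized responses are fitted by a Hill equation.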
RECQ1 inh-1: blocks DNA unwinding by human RECQ1 | P46063 | RECQ1 DNA unwinding, red fluorescence kinetic read | Potency, µM (doses to about 57.3 µM), for the others: top-dose activity, negative = inhibition, most hits filed as inhibitors | 0.54% of 240,000 active;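 note: plate controls were vehicle for no effect and no enzyme for full effect; nearly all actives have a fitted effect of over 30% in size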
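50 nM RECQ1T1 preincubated 15 min with compound in Tris pH 8.0 buffer with MgCl2, DTT, Tween-20 and 2.5 ug/ml poly(dI-dC); started with 200 nM TAMRA/BHQ-2 forked duplex and 2 mM ATP. Unwinding read as fluorescence (525/598 nm), two reads 2 h apart.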
DNA dye displace: DNA dye displacement counter-screen activity; DNA fluorescent dye displacement counterscreen, fluorescence; Potency, µM (series often up to 28.5 µM), inactives show top-dose activity change, negative = inhibition, most hits filed as inhibitors; 7% of 480 active; shares compounds with APE1 inh-1;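 note: loss of thiazole orange fluorescence as the dye is displaced from duplex DNA; 0% = ThO with dsDNA and no compound and -100% = ThO without dsDNA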
Endo IV inh: Endo IV (E. coli) inhibition counter-screen. AID 2565. shares compounds with APE1 inh-1. 4% of 560 active. E. coli Endo IV, fluorogenic AP-site DNA cleavage. Potency, µM (series often up to 27.1 µM), inactives show top-dose activity change, negative = inhibition, most hits filed as inhibitors;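 note: plate controls were uninhibited enzyme wells for no effect and no enzyme buffer wells for full effect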
APE1 inh-2: APE1 (human) endonuclease inhibition, confirmation | 44% of 750 active | AID 2572 | purified APE1, fluorogenic abasic-site DNA cleavage | shares compounds with APE1 inh-1 | Potency, µM (top dose mostly 57.1 µM), for the others: top-dose activity change, negative = inhibition, hits mostly inhibitors; note: nearly all actives have a fitted effect of over 30% in size
APE1 FP: APE1 (human) DNA binding inhibition, fluorescence polarization. 7% of 480 active. APE1 binding to TAMRA-labelled double-stranded DNA, fluorescence polarization displacement. shares compounds with APE1 inh-1. Potency, µM (series often up to 28.5 µM), for the others: at the highest dose activity, negative = inhibition, usual class: inhibitors
BLM inh-2: confirmation of inhibitors of human Bloom syndrome helicase BLM; Potency, µM, inactives show max response, negative = inhibition, usual class: inhibitors; 40% of 220 active; shares compounds with BLM inh-1; BLM DNA unwinding, fluorescence quenching, biochemical;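 note: strand separation dequenches TAMRA so unwinding raises red fluorescence; series mostly up to about 69 µM; nearly all actives have a fitted effect of over 45% in size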
RECQ1 inh conf: confirmation of human RECQ1 helicase inhibitors; shares compounds with RECQ1 inh-1; RECQ1 helicase DNA unwinding, fluorescence; Potency, µM (top dose mostly 229 µM), inactives show at the highest dose activity change, negative = inhibition, actives largely listed as inhibitors; 28% of 610 active; note: nearly all actives have a fitted effect of over 45% in size
ADP FP counter: displaces ADP in a fluorescence polarization counter-screen for RECQ1 hits; shares compounds with RECQ1 inh-1; ADP fluorescence polarization displacement counterscreen; Potency, µM (highest dose often 228 µM), for the others: at the highest dose activity change, negative = inhibition, hits mostly inhibitors; 27% of 530 active; AID 2711; note: nearly all actives have a fitted effect of over 45% in size
RECQ1 inh-2: blocks human RECQ1 DNA unwinding; shares compounds with RECQ1 inh-1; recombinant RECQ1 DNA unwinding, red fluorescence; Potency, µM (titrated, usually from 119 µM), for the others: at the top dose activity, negative = inhibition, most hits filed as inhibitors; 15% of 1,100 active; note: nearly all actives have a fitted effect of over 50% in size
Numbers without * were called inactive; ? = inconclusive; . = no result given; ! = not confirmed by another sample; [ ] = remark or other dose. The list is not random: actives were taken first. Their share in the collection is about 0.92%. Calls come from the whole dose curve; as a rule, active = well fitted curve in the direction sought with a large enough effect; inconclusive = small, poorly fitted or top-dose-only effect, or another doubt; inactive = no such curve, though single readings can be large; an effect the other way counts as inactive or inconclusive. Unless noted, % is set by controls: 0 for no effect and ±100 for the full control effect; potency is the fitted concentration of half-maximal effect.

SMILES	APE1 inh-1	TDP1 inh	BLM inh-1	FEN1 inhibitor	RECQ1 inh-1	Endo IV inh	APE1 inh-2	others
CCc1nnc(NC(=O)CSc2ccc(-c3ccco3)nn2)s1	?	22µM*	14µM*	2%	?	.	?	BLM inh-2=?;RECQ1 inh-2=-14%
CNC(C)Cc1ccc(OC)cc1 (stereo unspecified)	-4%	2%	-10%	.	-12%	.	.
O=C(OC1Cc2c(O)cc(O)cc2OC1c1cc(O)c(O)c(O)c1)c1cc(O)c(O)c(O)c1 (stereo unspecified)	0.28µM*	.	?	.	1.6µM*	9%[57.1 µM]	0.089µM*
Oc1cc(Cl)cc(Cl)c1	-1%	4%	.	.	-4%	.	.
CCn1cc(C(=O)O)c(=O)c2cc3c(cc21)OCO3	2%	-3%	-2%	.	-2%	3%[57.1 µM]	-12%
O=c1c2ccccc2nc(/C=C/c2cccnc2)n1Cc1ccccc1	?	10µM*	-6%	89µM*	-7%	.	28µM*
Cc1c2ccncc2c(C)c2c1[nH]c1ccccc12	?	50µM*	124%	12µM*	4.5µM*!	1µM*	?	RECQ1 inh conf=?
O=C(O)C(Cl)Br (stereo unspecified)	17%	6%	.	.	11%	.	.
Cc1ccc(C(=O)Nc2ccccc2)cc1S(=O)(=O)N1CCCC1	.	2%	-5%	2%	.	.	.
CC(=O)OCC1=C(C(=O)O)N2C(=O)[C@@H](N)[C@H]2SC1	5%[21 µM]	.	.	.	.	.	.
CN1CCc2cc(O)cc3c2[C@H]1Cc1ccc(O)c(O)c1-3	.	.	.	79µM*!	.	.	.
CN(C)[C@@H]1C(=O)C(C(N)=O)=C(O)[C@@]2(O)C(=O)C3=C(O)c4c(O)ccc(Cl)c4[C@@](C)(O)C3C[C@@H]12 (stereo partly specified)	-3%	-8%	-3%	45µM*	-11%	.	.
CN(C)[C@@H]1C(=O)C(C(N)=O)=C(O)[C@@]2(O)C(=O)C3=C(O)c4c(O)cccc4[C@@](C)(O)C3[C@H](O)C12 (stereo partly specified)	-39%	.	.	16µM*!	.	.	.
C[C@@H](N)[C@@H](O)c1ccc(O)c(O)c1	.	?	1%	.	2.5µM*	53%[57.1 µM]	2%	DNA dye displace=5%[57.1 µM];APE1 FP=-2%[57.1 µM];RECQ1 inh conf=26%;ADP FP counter=?
O=C1C[C@@H](c2ccc(O)cc2)Oc2cc(O)cc(O)c21	-2%	0%	1%	6%	-3%	.	.
CNC(=O)Oc1ccc2c(c1)[C@@]1(C)CCN(C)C1N2C (stereo partly specified)	?	9%[56.1 µM]	5%	.	-5%	.	.
CC(C)CC(=O)Nc1ccc(C(=O)Cn2c(=O)oc3ccccc32)cc1	?	-6%	-12%	-10%	-4%	-4%	?	DNA dye displace=-8%;APE1 FP=4%
COCCN(CCOC)C(=O)CCn1c(=O)oc2ccccc21	19%	2%	6%	-1%	14%	.	.
C=CCn1c(O)c(/C(CC)=N/NC(=S)Nc2ccccc2)c(=O)[nH]c1=O	?	40µM*	-2%	2%	-12%	.	?
CC(N)[C@H](O)c1ccc(O)c(O)c1 (stereo partly specified)	1µM*	?	.	14µM*	6.3µM*	43%[57.1 µM]	-6%	DNA dye displace=-11%[57.1 µM];APE1 FP=-3%[57.1 µM];RECQ1 inh conf=31%;ADP FP counter=13µM*
C[C@@H]1CC[C@@]2(OC1)O[C@H]1[C@@H](O)[C@H]3[C@@H]4CC[C@H]5C[C@@H](O[C@@H]6O[C@H](CO)[C@H](O[C@@H]7O[C@H](CO)[C@@H](O)[C@H](O[C@@H]8OC[C@@H](O)[C@H](O)[C@H]8O)[C@H]7O[C@@H]7O[C@H](CO)[C@@H](O)[C@H](O[C@@H]8O[C@H](CO)[C@@H](O)[C@H](O)[C@H]8O)[C@H]7O)[C@H](O)[C@H]6O)[C@H](O)C[C@]5(C)[C@H]4CC[C@]3(C)[C@H]1[C@@H]2C	14%	14%	.	.	-9%	.	.
CC(C)NC(C)Cc1ccc(I)cc1 (stereo unspecified)	8%	6%	-4%	8%[57.1 µM]	1%	-5%[57.1 µM]	-19%
NCC(O)c1cc(O)c(O)cc1F (stereo unspecified)	1.1µM*!	.	.	-32%	?	-2%[57.1 µM]	-20%
CC1Cc2ccccc2N1NC(=O)c1ccc(Cl)c(S(N)(=O)=O)c1 (stereo unspecified)	2.2µM*!	3%	-8%	-8%	-5%	18%[57.1 µM]	-10%	DNA dye displace=1%[57.1 µM];APE1 FP=8%[57.1 µM]
N#CC(C#N)=NNc1ccc(OC(F)(F)F)cc1	?	22%	?	.	-20%	.	.
Oc1cc(O)c2c(c1)OC(c1cc(O)c(O)c(O)c1)C(O)C2 (stereo unspecified)	10µM*	16µM*	-27%	.	35µM*	16%[57.1 µM]	5µM*
CN(C)[C@H]1C(=O)C(C(N)=O)=C(O)[C@]2(O)C(=O)C3=C(O)c4c(O)cccc4[C@@](C)(O)[C@H]3C[C@@H]12	.	?	7%[21.4 µM]	.	-9%[25.9 µM]	.	.
CCCN(CCC)CCc1ccc(O)c(O)c1	0%	-7%	.	.	-1%	.	.
